Experimental data reported in PubChem BioAssay AID1159580 (chemical genetic matrix, 2015).
Among all 5,500 compounds or so, about 2,000 (36%) were called active. About 18% were inconclusive and are not listed. Cut-off read from the data, not from the text of the source: active = normalized growth mostly below about 0.91 (no sharp cut-off); inconclusive = no clear call, values can overlap the other calls; inactive = mostly above about 0.92. The list shows a part of the results.

Test: chemical genetic growth profiling, strain panel (AID 1159580);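 note: tested at 20 µM; growth read once vehicle control cultures reached saturation at 30 °C; 1 = growth at the plate median or of vehicle wells; lower values mean less growth of the strain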
Settings: growth OD

Measured: normalized growth

CNC(=O)O/N=C\C(C)(C)SC
inactive: S. cerevisiae deletion strains, locus YJR043C, strain POL32, hits give low values 1.03 | S. cerevisiae deletion strains, locus YJR075W, strain HOC1, hits give low values 1.02 | S. cerevisiae deletion strains, locus YKL009W, strain mrt4, hits give low values 1.02 | S. cerevisiae deletion strains, locus YKL068W, hits give low values 0.998 | S. cerevisiae deletion strains, locus YKL085W, strain MDH1 (second series), hits give low values 0.996 | S. cerevisiae deletion strains, locus YKL085W, strain MDH1, hits give low values 0.996 | S. cerevisiae deletion strains, locus YKL160W, strain elf1, hits give low values 1 | S. cerevisiae deletion strains, locus YKL190W, strain CNB1, hits give low values 0.991 | S. cerevisiae deletion strains, locus YKR001C, strain vps1, hits give low values 1.01 | S. cerevisiae deletion strains, locus YKR026C, strain gcn3, hits give low values 1 | S. cerevisiae deletion strains, locus YKR091W, strain srl3, hits give low values 1 | S. cerevisiae deletion strains, locus YLL001W, strain dnm1, hits give low values 0.988 | S. cerevisiae deletion strains, locus YLL026W, hits give low values 0.997 | S. cerevisiae deletion strains, locus YLL041C, strain sdh2, hits give low values 1 | S. cerevisiae deletion strains, locus YLR027C, strain aat2, hits give low values 1.01 | S. cerevisiae deletion strains, locus YLR039C, strain RIC1, hits give low values 1.02 | S. cerevisiae deletion strains, locus YLR058C, strain SHM2, hits give low values 1.01 | S. cerevisiae deletion strains, locus YLR102C, strain apc9, hits give low values 0.986 | S. cerevisiae deletion strains, locus YLR221C, strain rsa3, hits give low values 1.01 | S. cerevisiae deletion strains, locus YLR258W, strain gsy2, hits give low values 0.996 | S. cerevisiae deletion strains, locus YLR262C, strain YPT6 (second series), hits give low values 1.01 | S. cerevisiae deletion strains, locus YLR262C, strain YPT6, hits give low values 1.06 | S. cerevisiae deletion strains, locus YLR268W, strain sec22, hits give low values 0.991 | S. cerevisiae deletion strains, locus YLR320W, strain mms22, hits give low values 0.999 | S. cerevisiae deletion strains, locus YLR330W, strain CHS5, hits give low values 1.01 | S. cerevisiae deletion strains, locus YLR342W, strain FKS1 (second series), hits give low values 1 | S. cerevisiae deletion strains, locus YLR342W, strain FKS1, hits give low values 1 | S. cerevisiae deletion strains, locus YLR357W, strain rsc2, hits give low values 0.986 | S. cerevisiae deletion strains, locus YLR370C, strain arc18, hits give low values 1.01 | S. cerevisiae deletion strains, locus YLR371W, strain rom2, hits give low values 0.978 | S. cerevisiae deletion strains, locus YLR384C, strain iki3, hits give low values 0.991 | S. cerevisiae deletion strains, locus YLR418C, strain cdc73, hits give low values 1.01 | S. cerevisiae deletion strains, locus YML016C, strain PPZ1, hits give low values 1.01 | S. cerevisiae deletion strains, locus YML032C, strain rad52, hits give low values 0.993 | S. cerevisiae deletion strains, locus YML120C, strain ndi1, hits give low values 1.01 | S. cerevisiae deletion strains, locus YML124C, strain tub3, hits give low values 0.996 | S. cerevisiae deletion strains, locus YMR058W, strain fet3, hits give low values 1.01 | S. cerevisiae deletion strains, locus YMR078C, strain ctf18, hits give low values 0.992 | S. cerevisiae deletion strains, locus YMR125W, strain sto1, hits give low values 0.996 | S. cerevisiae deletion strains, locus YMR129W, hits give low values 1.01 | S. cerevisiae deletion strains, locus YMR205C, strain PFK2, hits give low values 0.975 | S. cerevisiae deletion strains, locus YMR223W, strain ubp8, hits give low values 0.995 | S. cerevisiae deletion strains, locus YMR231W, strain pep5, hits give low values 1 | S. cerevisiae deletion strains, locus YMR263W, strain SAP30, hits give low values 1.01 | S. cerevisiae deletion strains, locus YMR307W, strain GAS1, hits give low values 1.02 | S. cerevisiae deletion strains, locus YNL067W, strain RPL9B, hits give low values 1.01 | S. cerevisiae deletion strains, locus YNL071W, strain lat1, hits give low values 1.01 | S. cerevisiae deletion strains, locus YNL128W, strain TEP1, hits give low values 1.01 | S. cerevisiae deletion strains, locus YNL153C, strain GIM3, hits give low values 1 | S. cerevisiae deletion strains, locus YNL209W, strain ssb2, hits give low values 1.01 | S. cerevisiae deletion strains, locus YNL233W, strain BNI4, hits give low values 1.02 | S. cerevisiae deletion strains, locus YNL248C, strain rpa49, hits give low values 0.992 | S. cerevisiae deletion strains, locus YNL250W, strain rad50, hits give low values 0.989 | S. cerevisiae deletion strains, locus YNL271C, strain bni1, hits give low values 0.992 | S. cerevisiae deletion strains, locus YNL298W, strain CLA4, hits give low values 0.983 | S. cerevisiae deletion strains, locus YNL307C, strain MCK1, hits give low values 0.989 | S. cerevisiae deletion strains, locus YNL322C, strain KRE1 (second series), hits give low values 0.999 | S. cerevisiae deletion strains, locus YNL322C, strain KRE1, hits give low values 1.01 | S. cerevisiae deletion strains, locus YNR049C, strain mso1, hits give low values 1 | S. cerevisiae deletion strains, locus YNR052C, strain pop2, hits give low values 0.987 | S. cerevisiae deletion strains, locus YOL006C, strain TOP1, hits give low values 1.1 | S. cerevisiae deletion strains, locus YOL012C, strain htz1 0.971 | S. cerevisiae deletion strains, locus YOL147C, strain pex11, hits give low values 0.981 | S. cerevisiae deletion strains, locus YOR001W, strain rrp6, hits give low values 1.01 | S. cerevisiae deletion strains, locus YOR061W, strain CKA2, hits give low values 1 | S. cerevisiae deletion strains, locus YOR069W, strain VPS5, hits give low values 0.998 | S. cerevisiae deletion strains, locus YOR070C, strain gyp1, hits give low values 1 | S. cerevisiae deletion strains, locus YOR080W, strain dia2, hits give low values 0.996 | S. cerevisiae deletion strains, locus YOR083W, strain WHI5, hits give low values 0.999 | S. cerevisiae deletion strains, locus YOR106W, strain vam3, hits give low values 0.996 | S. cerevisiae deletion strains, locus YOR136W, strain idh2, hits give low values 1.01 | S. cerevisiae deletion strains, locus YOR144C, strain elg1, hits give low values 0.983 | S. cerevisiae deletion strains, locus YOR184W, strain ser1, hits give low values 1 | S. cerevisiae deletion strains, locus YOR265W, strain rbl2, hits give low values 1.03 | S. cerevisiae deletion strains, locus YOR270C, strain vph1, hits give low values 1 | S. cerevisiae deletion strains, locus YOR290C, strain snf2, hits give low values 0.994 | S. cerevisiae deletion strains, locus YOR316C, strain cot1, hits give low values 0.987 | S. cerevisiae deletion strains, locus YPL051W, strain arl3, hits give low values 1 | S. cerevisiae deletion strains, locus YPL055C, strain LGE1, hits give low values 1.05 | S. cerevisiae deletion strains, locus YPL078C, strain atp4, hits give low values 1 | S. cerevisiae deletion strains, locus YPL106C, strain sse1, hits give low values 0.996 | S. cerevisiae deletion strains, locus YPL240C, strain hsp82, hits give low values 1.01 | S. cerevisiae deletion strains, locus YPL241C, strain CIN2, hits give low values 0.999 | S. cerevisiae deletion strains, locus YPR119W, strain clb2, hits give low values 0.986 | S. cerevisiae deletion strains, locus YPR141C, strain kar3, hits give low values 0.996 | S. cerevisiae deletion strains, locus YPR163C, strain tif3, hits give low values 0.983 | S. cerevisiae deletion strains, locus YPR167C, strain met16, hits give low values 0.99 | S. cerevisiae deletion strains, strain wtn01, hits give low values 0.997 | S. cerevisiae strains, strain wild type, hits give low values 1
